Reference: the supplement of paper PMC10933113
Structures can show the parent of a compound that is named as a salt. ± gives the uncertainty stated by the source.

Test system: THP-1
Assay: CD86 surface expression induction over DMSO control (% over DMSO); higher = stronger dendritic cell activation
Conditions: exposure time: 24 h
Description: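 hCLAT-like CD54 and CD86 surface expression on THP1 cells after 24 h exposure at a single concentration (highest non-cytotoxic concentration, or 100-200 µM if not cytotoxic). Flow cytometry (iQue) was run on 5,000 live cells.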

In order of rising “CD86 surface expression induction” value:
1. COc1ccccc1N [2-Methoxyaniline hydrochloride] (100 µM)  -19.9 ± 30
2. CC(C)OC(=S)S [Proxan-sodium] (10 µM)  -16.7 ± 6.5
3. CS/C(C)=N\OC(=O)N(C)SN(C)C(=O)O/N=C(\C)SC [Thiodicarb] (10 µM)  -14.6 ± 7.8
4. CCS(=O)(=O)CCSP(=O)(OC)OC [Demeton-S-methylsulphon] (10 µM)  -12.6 ± 14
5. CCCOC/C(=N\c1ccc(Cl)cc1C(F)(F)F)n1ccnc1 [Triflumizole] (10 µM)  -11.1 ± 7.1
6. c1ccc2c(c1)OCC(C1=NCCN1)O2 (centres undefined) [Idazoxan] (10 µM)  -10.6 ± 13
7. c1cc(OCC2CO2)cc(OCC2CO2)c1 (centres undefined) [Diglycidyl resorcinol ether (DGRE)] (10 µM)  -10.6 ± 5
8. CCC(C)(NC(=O)c1cc(Cl)c(C)c(Cl)c1)C(=O)CCl (centres undefined) [Zoxamide] (10 µM)  -5.9 ± 2.3
9. COc1ccc(O)c(C(C)(C)C)c1 [2-tert-Butyl-4-methoxyphenol] (200 µM)  -4.34 ± 6.1
10. Cl/C=C\C[N+]12CN3CN(CN(C3)C1)C2 [Chloroallyl methenamine chloride] (10 µM)  -4.14 ± 1.1
11. Nc1ccc(-c2ccccc2)cc1 [4-Biphenylamine hydrochloride] (100 µM)  -3.55 ± 5.8
12. CCOP(=S)(OCC)Oc1cnc2ccccc2n1 [Quinalphos] (200 µM)  -2.83 ± 2.4
13. N#CCC#N [Propanedinitrile] (199 µM)  -2.3 ± 0.49
14. Nc1ccc([N+](=O)[O-])cc1N [4-Nitro-1,2-phenylenediamine] (100 µM)  -1.29 ± 1.9
15. CCOC(=O)CC(SP(=S)(OC)OC)C(=O)OCC (centres undefined) [Malathion] (100 µM)  -0.63 ± 4.7
16. NNCc1ccccc1 (100 µM)  2.81 ± 0.59
17. OCc1ccco1 [Furfuryl alcohol] (201 µM)  5.82 ± 11
18. CCOC(=O)NC(=S)Nc1ccccc1NC(=S)NC(=O)OCC [Thiophanate] (100 µM)  10.2 ± 18
19. C=C1C[C@@H]2[C@H](CC[C@]3(C)C(=O)CC[C@@H]23)[C@@]2(C)C=CC(=O)C=C12 [Exemestane] (100 µM)  12.3 ± 25
20. CC(C)=CC1C(C(=O)OCc2coc(Cc3ccccc3)c2)C1(C)C (centres undefined) [Resmethrin] (200 µM)  16.4 ± 4.8
21. O=C1C(Cl)=C(Cl)C(=O)C(Cl)=C1Cl [Chloranil] (100 µM)  16.6 ± 9.4
22. c1ccc(-c2cccc(-c3ccccc3)c2)cc1 [1,1':3',1''-Terphenyl] (200 µM)  17.1 ± 26
23. CCc1cccc(CC)c1N(COC)C(=O)CCl [Alachlor] (100 µM)  22.3 ± 7.5
24. Nc1ccc(N)cc1 [1,4-Benzenediamine] (10 µM)  29
25. COP(=O)(OC)OC(Br)C(Cl)(Cl)Br (centres undefined) [Naled] (100 µM)  30.5 ± 5.4
26. ClC1=C(Cl)C2(Cl)C3C(Cl)C(Cl)CC3C1(Cl)C2(Cl)Cl (centres undefined) [Chlordane] (200 µM)  33.3 ± 45
27. O=[N+]([O-])c1cc(C(F)(F)F)c(Cl)c([N+](=O)[O-])c1Cl [2,4-Dichloro-1,3-dinitro-5-(trifluoromethyl)benzene] (10 µM)  34.2 ± 15
28. Cc1cc(C2CC2)nc(Nc2ccccc2)n1 [Cyprodinil] (200 µM)  44.9 ± 64
29. C[C@]12CC[C@H](O)C[C@H]1CC[C@@H]1[C@@H]2C[C@@H](O)[C@]2(C)[C@@H](C3=CC(=O)OC3)CC[C@]12O [Digoxigenin] (10 µM)  46.8 ± 22
30. [Cl][Cd][Cl] [Cadmium II chloride] (200 µM)  51.1 ± 5.8
31. CC(C)CC(C)Nc1ccc(Nc2ccccc2)cc1 (centres undefined) [N-(1,3-Dimethylbutyl)-N'-phenyl-p-phenylenediamine] (10 µM)  59.8 ± 11
32. S=C=NCc1ccccc1 (10 µM)  64.3 ± 6.8
33. COc1ccc(C(c2ccc(OC)cc2)C(Cl)(Cl)Cl)cc1 [Methoxychlor] (200 µM)  70.8 ± 55
34. [OH-].c1cc[c]([Sn+]([c]2ccccc2)[c]2ccccc2)cc1 [Triphenyltin hydroxide] (10 µM)  77.3 ± 9.9
35. [CH3][Hg][Cl] [Methyl mercuric (II) chloride] (10 µM)  86 ± 7.1
36. CN(C)S(=O)(=O)N(SC(F)(Cl)Cl)c1ccccc1 [Dichlofluanid] (10 µM)  88.09 ± 0.57
37. O=C1OC(CCN2CCCCC2)OC1(c1ccccc1)c1ccccc1 (centres undefined) [Pipoxolan hydrochloride] (100 µM)  98.2 ± 160
38. ClC1=C(Cl)C(Cl)(Cl)C(Cl)=C1Cl [Hexachlorocyclopentadiene] (200 µM)  99.2 ± 97
39. O=C1C=CC(=O)c2ccccc21 (10 µM)  366 ± 22
